# Measured values published in PubChem BioAssay AID651815 (National Center for Advancing Translational Sciences (NCATS), 2012).
# In all, about 2,100 compounds went through this assay and about 1,100 (52%) were called active. About 29% were inconclusive and are not listed. Calls come from the whole dose curve; as a rule, active = well fitted inhibition curve with a large enough effect; inconclusive = small, poorly fitted or top-dose-only effect; inactive = no such curve, though single readings can be large or run the other way. The set was probably picked from earlier hits. The list shows a part of the results.
# Target: DNA dC->dU-editing enzyme APOBEC-3F (Homo sapiens) (UniProt Q8IUX4)
# Experiment: qHTS for inhibitors of Vif-A3F interactions: Cherry picks counterscreen; note: nearly all actives have a fitted effect of over 65% in size
# Settings: HeLa A3F-eYFP/Vif cells, eYFP fluorescence, 24 h; series mostly up to 46.1 µM
# Method in brief: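 HeLa cells stably expressing A3F-eYFP and Vif, cultured overnight, then treated 24 h at 37 degrees C with compounds at several concentrations; yellow fluorescence (488 nm Ex/500-530 nm Em) imaged on Acumen; MG132 positive control.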
# Potency is the fitted concentration of half-maximal effect.
# Sequence of DNA dC->dU-editing enzyme APOBEC-3F (Homo sapiens) (Q8IUX4 whole entry, looked up): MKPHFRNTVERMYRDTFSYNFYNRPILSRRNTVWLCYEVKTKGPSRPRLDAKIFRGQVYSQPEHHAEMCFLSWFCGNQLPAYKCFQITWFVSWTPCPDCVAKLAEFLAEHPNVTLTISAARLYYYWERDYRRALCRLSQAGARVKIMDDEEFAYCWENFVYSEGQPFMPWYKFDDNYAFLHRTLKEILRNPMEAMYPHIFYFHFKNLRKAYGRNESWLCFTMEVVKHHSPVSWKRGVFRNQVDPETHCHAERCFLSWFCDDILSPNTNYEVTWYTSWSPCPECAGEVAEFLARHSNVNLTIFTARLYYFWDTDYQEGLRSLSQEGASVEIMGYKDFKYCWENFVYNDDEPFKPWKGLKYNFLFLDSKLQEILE
row,Structure (SMILES),Potency
1,Nc1c(C(=O)N/N=C/c2ccccc2Cl)oc2nc(-c3ccccc3)cc(-c3ccco3)c12,10.3 µM (active)
2,Cc1cc(C)cc(NC(=O)Cn2cc(C(=O)C3CCCCC3)c3ccccc32)c1,16.4 µM (active)
3,O=C(CN1c2cccc3cccc(c23)S1(=O)=O)Nc1ccc(S(=O)(=O)N2CCOCC2)cc1,inactive
4,O=C(NC1CCCCC1)c1cccc2c1C(=O)c1ccc(N3CCC(Cc4ccccc4)CC3)cc1S2(=O)=O,15.8 µM (active)
5,O=S(=O)(Nc1nc2n(n1)C(c1ccccc1)C=C(c1ccc(Cl)cc1)N2)c1ccccc1 (stereo not given),inactive
6,COc1cc(C2Nc3ccc4ncccc4c3C3=C2C(=O)CCC3)cc(OC)c1O (stereo not given),15.8 µM (active)
7,CN1C2CCC1/C(=C/c1cccn1C)C(=O)/C2=C\c1cccn1C,18.4 µM (active)
8,COc1ccc(C(=O)Nc2sc3c(c2C#N)CCN(C(C)=O)C3)cc1,9.94 µM (active)
9,Cc1cc(C)cc(NC(=O)/C=C/c2ccc([N+](=O)[O-])s2)c1,16.4 µM (active)
10,COc1cc(-c2nc3ccc(C)cn3c2NCc2ccccc2)ccc1SC1CCCCC1,inactive
11,COC(=O)c1ccc(NC(=O)CC2Nc3cc(C)c(C)cc3NC2=O)cc1 (stereo not given),9.2 µM (active)
12,Cc1cc([N+](=O)[O-])ccc1-c1ccc(/C=N/NC(=O)c2ccc(Br)o2)o1,20.6 µM (active)
13,Cc1ccc(N2C(=O)c3cccc4c(N5CCN(C)CC5)ccc(c34)C2=O)c2cccnc12,14 µM (active)
14,CCCCn1c(N)c(N(Cc2ccccc2OC)C(=O)c2ccc([N+](=O)[O-])s2)c(=O)[nH]c1=O,inactive
15,Nc1ccccc1C=C1Cc2ccccc2C1=O,16.4 µM (active)
16,CC1CC(C)CN(CC(=O)c2c[nH]c3ccccc23)C1 (stereo not given),20.6 µM (active)
17,CN(C)C(=O)c1cccc(-c2cnc3c(NC=O)cc(-c4ccccc4F)cn23)c1,inactive
18,Cc1cc(/C=C2\SC(=S)N(C)C2=O)c(C)n1-c1ccccc1O,18.4 µM (active)
19,COc1cc(-c2noc(C)c2C#Cc2ccc(N)cc2)cc(OC)c1OC,0.994 µM (active)
20,C=CCn1c(SCc2c(C)noc2C)nc2cc(C(=O)O)ccc2c1=O,17.7 µM (active)
21,O=C(NCc1cccc(F)c1)c1cccc2c1C(=O)c1ccc(N3CCCC3)cc1S2(=O)=O,17.7 µM (active)
22,COc1ccc(N2C(=O)CC(Sc3nc(C)c4c(n3)CCCC4)C2=O)cc1 (stereo not given),15.8 µM (active)
23,C/C(CCc1ccc2c(c1)OCO2)=N\NC(=S)NC(C)C,inactive
24,O=C(NCc1cccs1)C1CCN(c2ccc(S(=O)(=O)N3CCOCC3)cc2Cl)CC1,2.8 µM (active)

row,Structure (SMILES),Potency
1,CCN1/C(=C/c2cccc[n+]2C)Sc2ccc(OC)cc21,20.6 µM (active)
2,CN(C)c1ccc(/C=C2\C(=N)N3N=C(CC(=O)N4CCCCC4)SC3=NC2=O)cc1,3.26 µM (active)
3,CCOC(=O)/C(=C/C1=CC(=C/N(C)C)/C(=O)O1)C(C)=O,inactive
4,Cc1cc(N/N=C/c2ccc(O)cc2O)nc(-n2nc(C)cc2C)n1,inactive
5,CCNc1ccc(Br)cc(C(=O)/C=C/c2ccc3c(c2)OCO3)c1=O,18.4 µM (active)
6,C/C(=N/NC(N)=S)c1ccc(Br)s1,inactive
7,ClCC1NCC(c2ccccc2Cl)c2c1[nH]c1ccccc21 (stereo not given),inactive
8,Cc1ccc2nc(/C(C#N)=C\c3ccc(OC(=O)c4cccs4)cc3)[nH]c2c1,8.86 µM (active)
9,CCc1cccc2c(C(O)c3c[nH]c4ccccc34)c[nH]c12 (stereo not given),20.6 µM (active)
10,O=C(Nc1nc(-c2ccccn2)cs1)C1CCCC1,inactive
11,Cc1cccc(N2CCN(C(=O)c3cccc(N4CCCC4=O)c3)C(C)C2)c1 (stereo not given),6.27 µM (active)
12,COc1ccc(N/C=C/c2nc(SC)nnc2C)cc1,18.4 µM (active)
13,COCCN1C(=O)/C(=C/c2ccc(N3CCCC3)cc2C)SC1=S,2.91 µM (active)
14,COc1cc(-c2cnc3c(NC(C)=O)cc(-c4ccccc4CN(C)C)cn23)cc(OC)c1OC,12.5 µM (active)
15,CCCOc1ccccc1C1CC(=O)NC2=C1C(=O)CCC2 (stereo not given),7.04 µM (active)
16,COc1cc(/C=C2/SC(=Nc3ccc(O)cc3)NC2=O)ccc1O,13 µM (active)
17,COc1ccc(-c2coc3cc4oc(=O)cc(-c5ccccc5)c4cc23)cc1F,1.98 µM (active)
18,c1ccc2c(c1)Cc1cc3ccccc3nc1-2,9.2 µM (active)
19,Cc1nc(SCC(=O)c2ccccc2)c(C#N)c(-c2ccco2)c1C(=O)NCc1ccco1,inactive
20,O=C(NCC1CCCO1)c1nn2c(C(F)(F)F)cc(-c3cc(Br)cs3)nc2c1Br (stereo not given),11.6 µM (active)
21,N#C/C(=C\c1cccnc1)c1nc2ccccc2[nH]1,14 µM (active)
22,CCN(CC)c1cc(C)c(/C=C/c2ccnc3ccccc23)cc1C,20.6 µM (active)
23,O=C(Cn1cnc2c(cnn2-c2ccc(F)cc2)c1=O)NCc1ccco1,9.94 µM (active)
24,Cc1cc(NC(=O)CSc2nc(-c3cccs3)nc3ccccc23)no1,0.994 µM (active)

row,Structure (SMILES),Potency
1,COc1ccc(-c2n[nH]c(C)c2-c2ccc(OC)c(OC)c2)c(O)c1,7.9 µM (active)
2,CCOc1cc(C)nc(NCc2ccccc2)n1,inactive
3,O=C(c1ccccc1)C1C(=O)c2ccccc2C1=O,inactive
4,C/C(=N\NC(=O)c1cc(C)nc2ccccc12)c1ccncc1,inactive
5,CC(=O)N/N=C/c1cc(C(C)C)cc(/C=N/NC(C)=O)c1O,inactive
6,COc1ccc(NC(=O)CSc2ccc3c4c(cccc24)C(=O)c2ccccc2-3)cc1,14.6 µM (active)
7,CN1C(=O)C(O)(C2COC(C)(C)CC2=O)c2cc(Br)ccc21 (stereo not given),inactive
8,CCOC(=O)C(=Cc1ccc(-n2cncn2)cc1)C(=O)OCC,7.9 µM (active)
9,O=c1c2cc3ccccc3n2cnn1Cc1ccccc1F,14 µM (active)
10,CC(C)CC(=O)NC(=S)N(Cc1ccccc1)Cc1ccccc1,inactive
11,Nc1c(C(=O)c2ccccc2)sc2nsc(SCCN3CCCC3)c12,14 µM (active)
12,Cc1ccc(N=C2NC(=O)/C(=C/c3cccn3C)S2)cc1,15.8 µM (active)
13,CNCC(O)Cn1c2c(c3ccccc31)CCCC2 (stereo not given),inactive
14,NN=C1c2ccccc2C(=O)C1C(=O)C(c1ccccc1)c1ccccc1 (stereo not given),12.5 µM (active)
15,CCn1nc(-c2ccccc2)c2nc3ccccc3nc21,20.6 µM (active)
16,CC1C/C(=N\NC(N)=S)c2cc(Cl)ccc2S1 (stereo not given),inactive
17,CC(=O)c1cc(NC(=O)c2ccc(C)cc2)c(=O)oc1/C=C/N(C)C,11.6 µM (active)
18,COc1cccc(CNCCSc2nnnn2C)c1OCc1ccc(F)cc1,inactive
19,COc1ccc(/C=N/NC(=O)c2ccccc2Cl)cc1CSc1nc2ccccc2s1,4.44 µM (active)
20,COc1ccc(OC)c(C2CC(=O)c3c([nH]c(C(=O)OCC4CCCO4)c3C)C2)c1 (stereo not given),12.5 µM (active)
21,CC(CC(=O)Nc1ccc2c(c1)c(=O)n(C)n2-c1ccccc1)c1ccccc1 (stereo not given),2.23 µM (active)
22,Cc1ccc2[nH]c(C(=O)NN=C3CCCCC3)c(-c3ccccc3)c2c1,inactive
23,O=C(Nc1nc(NC(=O)c2ccco2)n(-c2ccccc2)n1)c1ccccc1,inactive
24,Cc1ccc2c(Cl)c(C)c(N3CCCC3)nc2n1,inactive

row,Structure (SMILES),Potency
1,Cc1nnc(SCC(=O)NCc2ccccc2F)c2nn(-c3ccc(Cl)cc3)c(C)c12,14.6 µM (active)
2,COc1ccc(C(=O)c2sc3nc(C)cc(-c4cccs4)c3c2N)cc1,20.6 µM (active)
3,NNC(=O)c1cc2sccc2s1,inactive
4,CC(=O)Nc1cccc(-c2ccnc3c2CC(C(=O)NCc2cccs2)O3)c1 (stereo not given),5.59 µM (active)
5,O=C1c2ccccc2C(=O)c2cc(N3CCCCC3)ccc21,7.04 µM (active)
6,O=C(Nc1ccccc1-c1nc2ccccc2[nH]1)c1ccc(N2C(=O)CCC2=O)cc1,16.4 µM (active)
7,COc1ccc(C)cc1Nc1c2c(nc3ccccc13)CCC2,1.98 µM (active)
8,CCOc1ccc(N(C)c2ccc(/C=C3/SC(=S)NC3=O)cc2)cc1,15.8 µM (active)
9,O=[N+]([O-])c1ccc(N/N=C/c2c[nH]c3ccccc23)cc1,16.4 µM (active)
10,CCOC(=O)c1c(Nc2ccc(Cl)cc2)sc(/C=C2\C=Nc3ccccc32)c1O,14.6 µM (active)
11,Cc1ccc(C2NC(=O)c3ccccc3N2)s1 (stereo not given),17.7 µM (active)
12,CCCCOc1ccc(/C=C/C2=CC(C)(C)NC(=S)N2)cc1OCC,inactive
13,COc1ccc2cc(C(=O)C3CCCN(Cc4ccccn4)C3)ccc2c1 (stereo not given),inactive
14,COc1cccc(Nc2nc(Nc3ccc(Cl)c(C(=O)O)c3)nc(C)c2[N+](=O)[O-])c1,inactive
15,COC(=O)c1sc2nc(CSc3ccc(Br)cc3)[nH]c(=O)c2c1C,inactive
16,CCOC(=O)c1cc(-c2ccccc2)sc1NC(=S)Nc1cc(C)ccn1,18.4 µM (active)
17,COc1cccc(N2CC(O)=C(c3nc4ccccc4s3)C2=N)c1,7.9 µM (active)
18,CCn1c(O)c(/C=N/NC(=O)c2ccncc2)c(=O)n(CC)c1=S,inactive
19,CN(C)c1ccc(/C=C/C=C/c2ccnc3ccccc23)cc1,3.66 µM (active)
20,CCCCNc1c(-c2ccc(SC3CCCCC3)cc2)nc2cnccn12,4.44 µM (active)
21,Cc1ccc(O)c(NC(=O)c2cc(-c3ccccc3O)no2)c1,20.6 µM (active)
22,CCc1ccc(NC(=O)c2sc3nc(C)c(C(=O)Nc4ccc(C)cc4C)c(-c4ccco4)c3c2N)cc1,16.4 µM (active)
23,CCN(CC)c1nc2ccccc2nc1C(C#N)C(=O)NCCc1ccccc1 (stereo not given),7.31 µM (active)
